From PubChem BioAssay (Tox21)
Results filed as inconclusive are left out. Activity calls are given as the source filed them. Unless noted, calls come from the whole dose curve; as a rule, active = well fitted curve in the direction sought with a large enough effect in the repeat runs; inconclusive = weak or mixed curves; inactive = no such curve, though single readings can be large; an effect the other way counts as inactive or inconclusive.

How the values were obtained:
[1] = qHTS assay for small molecules that induce genotoxicity in human embryonic kidney cells expressing luciferase-tagged ATAD5 (AID 651632); note: % is set by controls: 0 for no effect and ±100 for the full control effect; nearly all actives have a fitted effect of over 15% in size
Outline: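 Test compounds were delivered by pin tool onto HEK293T reporter cells (2,000/well) expressing ATAD5 fused to luciferase. After 16 hr at 37C, 5% CO2, Amplite was added for 30 min at room temperature and luminescence was measured.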

[2] = qHTS assay for small molecule agonists of the p53 signaling pathway - cell viability (AID 651633; calls by dose curve; note: nearly all actives have a fitted effect of over 30% in size; note: potency is the fitted concentration of half-maximal effect)
Outline: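 p53RE-bla cells, seeded at 4,000 per well and rested 5 h at 37 C/5% CO2, received compounds in DMSO for 16 h at 37 C. CellTiter-Glo was then added, and luminescence was read after 30 min at room temperature to gauge cytotoxicity.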

[3] = qHTS assay for small molecules that induce genotoxicity in human embryonic kidney cells expressing luciferase-tagged ATAD5 - cell viability (AID 651634; calls by dose curve; note: nearly all actives have a fitted effect of over 25% in size; note: potency is the fitted concentration of half-maximal effect)
Outline: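 Quantitative high-throughput format. HEK293T cells expressing ATAD5 fused to luciferase were plated at 2,000 cells/well and treated 15.5 hr with compound versus DMSO. Viability was determined by fluorescent live-cell protease substrate, 30 min at 37C.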

[4] = qHTS assay for small molecule disruptors of the mitochondrial membrane potential - cell viability (AID 720634; calls by dose curve; note: nearly all actives have a fitted effect of over 20% in size; note: potency is the fitted concentration of half-maximal effect)
Outline: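 Same-well counter-screen: following the MMP dye addition, CellTiter-Glo was added to 1 hr compound-treated HepG2 cells and luminescence read after 30 min at room temperature.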

[5] = qHTS assay for small molecule disruptors of the mitochondrial membrane potential (AID 720635); note: potency is the fitted concentration of half-maximal effect
Outline: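 HepG2 cells (2,000/well) attached overnight at 37C, then took compound for 1 hr at 37C, 5% CO2. Mito-MPS dye was added for 30 min; fluorescence was read at 490/535 nm (monomers) and 540/590 nm (aggregates).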

[6] = qHTS assay to test for compound auto fluorescence at 590 nm (red) in HepG2 cells (AID 720674); note: % is set by controls: 0 for no effect and ±100 for the full control effect
Outline: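 Rose Bengal sodium served as the red fluorophore standard. HepG2 monolayers (overnight attachment, MEM with 10% FBS) were exposed to test compounds for 1 hr at 37 C and read at Ex 540/Em 590 nm.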

[7] = qHTS assay to test for compound auto fluorescence at 460 nm (blue) in HEK293 cells (AID 720678); note: % is set by controls: 0 for no effect and ±100 for the full control effect
Outline: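 Cells were seeded and left to adhere for 4-5 hr at 37C. Compounds were then pin-transferred. After an overnight incubation at 37C under 5% CO2, intrinsic fluorescence at 405/460 nm was measured and referenced to triamterene.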

[8] = qHTS assay to test for compound auto fluorescence at 590 nm (red) in HEK293 cells (AID 720679); note: % is set by controls: 0 for no effect and ±100 for the full control effect
Outline: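 Each well held 2,000 HEK293 cells in medium containing 10% dialyzed FBS. Following 4-5 hr attachment at 37C, 23 nL test compound or DMSO was added; plates sat overnight, and red fluorescence (540/590nm) was recorded.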

[9] = qHTS assay to test for compound auto fluorescence at 535 nm (green) in HEK293 cells (AID 720680); note: % is set by controls: 0 for no effect and ±100 for the full control effect
[10] = qHTS assay to test for compound auto fluorescence at 460 nm (blue) in HEK293 cell free culture (AID 720681); note: % is set by controls: 0 for no effect and ±100 for the full control effect
Outline: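 Test compounds were pinned into cell-free culture medium (DMEM with 10% FBS) and fluorescence was read directly at Ex/Em 405/460 nm. Signals were expressed as fluorescence equivalents of triamterene, with DMSO vehicle as control.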

[11] = qHTS assay to test for compound auto fluorescence at 535 nm (green) in HEK293 cell free culture (AID 720682); note: % is set by controls: 0 for no effect and ±100 for the full control effect
Outline: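 Steps: dispense DMEM/10% FBS into empty wells; pin in compound or DMSO; measure fluorescence at 485/535 nm. Values are fluorescein equivalents.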

[12] = qHTS assay to test for compound auto fluorescence at 590 nm (red) in HEK293 cell free culture (AID 720683); note: % is set by controls: 0 for no effect and ±100 for the full control effect
Outline: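 Tox21 10K library compounds were pinned into cell-free DMEM with 10% FBS and fluorescence was read at excitation 540 nm. Activity is expressed as Rose Bengal sodium equivalency.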

[13] = qHTS assay to test for compound auto fluorescence at 590 nm (red) in HepG2 cell free culture (AID 720684); note: % is set by controls: 0 for no effect and ±100 for the full control effect
Outline: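 Ex 540 / Em 590 nm read of compound in cell-free MEM (10% FBS). Rose Bengal sodium reference.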

[14] = qHTS assay to test for compound auto fluorescence at 460 nm (blue) in HepG2 cell free culture (AID 720685); note: % is set by controls: 0 for no effect and ±100 for the full control effect
Outline: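 Cell-free plates of MEM plus 10% FBS received 23 nL compound or DMSO vehicle; blue-channel (405/460 nm) intensity scored against triamterene as reference fluorophore.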

[15] = qHTS assay to test for compound auto fluorescence at 535 nm (green) in HepG2 cell free culture (AID 720686); note: % is set by controls: 0 for no effect and ±100 for the full control effect
[16] = qHTS assay for small molecule agonists of the p53 signaling pathway (AID 651631; calls by dose curve; note: potency is the fitted concentration of half-maximal effect; nearly all actives have a fitted effect of over 15% in size)
Outline: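 HCT-116 p53RE-bla reporter line, 16 h compound treatment at 37 °C, then fluorescence after 2 h with B/G FRET substrate.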

[17] = qHTS assay to test for compound auto fluorescence at 535 nm (green) in HepG2 cells (AID 720675); note: potency is the fitted concentration of half-maximal effect
[18] = qHTS assay to test for compound auto fluorescence at 460 nm (blue) in HepG2 cells (AID 720687); note: % is set by controls: 0 for no effect and ±100 for the full control effect
Outline: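 Cells (2,000/well in MEM with 10% FBS) attached overnight at 37 C, then were exposed to compound or DMSO for 1 hr at 37 C, 5% CO2. Fluorescence read at Ex/Em 405/460 nm, expressed as triamterene-equivalent signal.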

[19] = molecular target: Glucocorticoid receptor (Homo sapiens) (UniProt P04150); assay: qHTS assay to identify small molecule agonists of the glucocorticoid receptor (GR) signaling pathway (AID 720691; active = well fitted activation curve with a large enough effect in the signal ratio in the repeat runs, not every such curve was filed as active; the % refers to the signal ratio; note: potency is the fitted concentration of half-maximal effect); conditions: GR-bla HeLa, beta-lactamase reporter ratio, 18 h; activation: at 62.4 µM (top of the series)
Outline: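 A HeLa cervical cancer line expressing GR and a glucocorticoid response element-driven beta-lactamase gene is treated with compounds for 18 h; LiveBLAzer B/G FRET substrate is then applied and fluorescence read.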

[20] = molecular target: Glucocorticoid receptor (Homo sapiens) (UniProt P04150); assay: qHTS assay to identify small molecule antagonists of the glucocorticoid receptor (GR) signaling pathway (AID 720692; active = well fitted inhibition curve with a large enough effect in the signal ratio in the repeat runs, not every such curve was filed as active; the % refers to the signal ratio; note: % is set by controls: 0 for no effect and ±100 for the full control effect)
Outline: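 GRE-bla HeLa line, dex-stimulated (5 nM final). Compound exposure 18 h, 37 C. Beta-lactamase FRET read after 2 h RT substrate.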

Glucocorticoid receptor (Homo sapiens), sequence (P04150 whole entry, looked up): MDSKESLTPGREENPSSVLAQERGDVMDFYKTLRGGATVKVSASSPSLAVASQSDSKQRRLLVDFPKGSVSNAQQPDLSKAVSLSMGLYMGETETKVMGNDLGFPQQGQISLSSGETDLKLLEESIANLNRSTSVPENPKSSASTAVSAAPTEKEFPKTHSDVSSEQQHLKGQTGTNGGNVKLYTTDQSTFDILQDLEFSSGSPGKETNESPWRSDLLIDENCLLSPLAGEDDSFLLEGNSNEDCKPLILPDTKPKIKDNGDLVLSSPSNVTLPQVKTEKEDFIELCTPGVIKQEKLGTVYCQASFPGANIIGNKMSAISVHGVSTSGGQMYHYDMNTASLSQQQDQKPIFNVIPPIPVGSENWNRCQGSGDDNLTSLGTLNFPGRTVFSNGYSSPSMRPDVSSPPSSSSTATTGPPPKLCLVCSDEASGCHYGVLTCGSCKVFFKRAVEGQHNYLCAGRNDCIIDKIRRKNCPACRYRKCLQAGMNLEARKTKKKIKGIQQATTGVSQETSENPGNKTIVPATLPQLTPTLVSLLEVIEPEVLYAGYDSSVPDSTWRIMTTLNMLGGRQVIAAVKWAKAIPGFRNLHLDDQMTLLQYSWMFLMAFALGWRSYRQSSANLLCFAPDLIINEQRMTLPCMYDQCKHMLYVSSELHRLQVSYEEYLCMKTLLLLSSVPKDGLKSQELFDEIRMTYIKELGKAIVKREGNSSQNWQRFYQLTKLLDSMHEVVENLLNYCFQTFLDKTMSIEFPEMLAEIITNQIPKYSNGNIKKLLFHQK

CC[C@H]1O[C@]2(CC[C@@H]1C)C[C@@H]1C[C@@H](C/C=C(\C)C[C@@H](C)/C=C/C=C3\CO[C@@H]4[C@H](O)C(C)=C[C@@H](C(=O)O1)[C@]34O)O2
active: Potency [2] 12.1 µM | Potency [3] 54 µM | Potency [4] 68 µM | Potency [5] 21.5 µM
inactive: Potency [1] | Potency [6] | Potency [7] | Potency [8] | outcome [9] | Potency [10] | outcome [11] | Potency [12] | Potency [13] | Potency [14] | Potency [15]

Cc1cc(C2CCCCC2)n(O)c(=O)c1
active: Potency [16] 8.04 µM | Potency [5] 3.2 µM
inactive: Potency [2] | Potency [3] | Potency [4] | fluorescence, relative to Rose Bengal [6] 0.33% [at 18.6 µM] | fluorescence, % of fluorescein control [17] -0.0302% [at 18.6 µM] | fluorescence, % of triamterene [7] -0.0951% [at 18.6 µM] | fluorescence, % of fluorescent control [8] -0.0357% [at 18.6 µM] | fluorescence, % of fluorescein [9] 0.0799% [at 18.6 µM] | fluorescence, % of fluorescent control [10] -0.0092% [at 18.6 µM] | activity change [11] 0.0414% [at 18.6 µM] | fluorescence, % of fluorescent control [12] 0.0163% [at 18.6 µM] | fluorescence, % of Rose Bengal [13] -0.0195% [at 18.6 µM] | fluorescence, % of fluorescent control [14] 0.0075% [at 18.6 µM] | fluorescence, % of fluorescein control [15] 0.005% [at 18.6 µM] | fluorescence, % of fluorescent control [18] 0.0031% [at 18.6 µM]

CCCCCCCCCCCCCC[P+](CCCC)(CCCC)CCCC (tested in a mixture with another compound)
active: Potency [2] 27.5 µM | Potency [3] 48.9 µM | Potency [4] 61.5 µM | Potency [5] 0.69 µM
inactive: Potency [1] | Potency [6] | Potency [17] | Potency [7] | Potency [8] | outcome [9] | Potency [10] | outcome [11] | Potency [12] | Potency [13] | Potency [14] | Potency [18]

CC1=C(C(=O)OC(C)C)C(c2cccc([N+](=O)[O-])c2)C(C(=O)OC2CN(C(c3ccccc3)c3ccccc3)C2)=C(N)N1 (stereo not given)
inactive: Potency [1] | Potency [6] | Potency [17] | Potency [7] | outcome [9] | Potency [10] | outcome [11] | Potency [12] | Potency [13] | Potency [14] | Potency [15]
active: Potency [2] 7.5 µM | Potency [3] 18.8 µM | Potency [4] 7.5 µM | Potency [5] 1.19 µM

CCCC(c1cc(C(C)(C)C)c(O)cc1C)c1cc(C(C)(C)C)c(O)cc1C
inactive: Potency [1] | Potency [6] | Potency [17] | Potency [7] | Potency [8] | outcome [9] | Potency [10] | outcome [11] | Potency [12] | Potency [13] | Potency [14]
active: Potency [2] 17.4 µM | Potency [3] 31 µM | Potency [4] 39 µM | Potency [5] 3.9 µM

Nc1ccc(N)c2ccccc12
active: Potency [2] 15.3 µM | Potency [3] 15.3 µM | Potency [4] 13.7 µM | Potency [5] 0.153 µM | Potency [17] 8.91 µM
inactive: Potency [1] | Potency [6] | Potency [7] | Potency [8] | outcome [9] | Potency [10] | outcome [11] | Potency [12] | Potency [13] | Potency [14] | Potency [18]

CN(C)[C@@H]1C(=O)C(C(N)=O)=C(O)[C@@]2(O)C(=O)C3=C(O)c4c(O)ccc(Cl)c4[C@@H](O)[C@H]3C[C@@H]12
inactive: Potency [1] | Potency [2] | Potency [3] | Potency [4] | Potency [5] | Potency [6] | Potency [17] | Potency [7] | Potency [8] | outcome [9] | Potency [10] | outcome [11] | Potency [12] | Potency [13] | Potency [14] | Potency [15] | Potency [19] | Potency [20]

O=c1cccccc1O
active: Potency [5] 3.93 µM
inactive: Potency [1] | Potency [2] | Potency [3] | Potency [4] | Potency [6] | Potency [17] | Potency [7] | Potency [8] | outcome [9] | Potency [10] | outcome [11] | Potency [12] | Potency [13] | Potency [14] | Potency [15] | Potency [19]

O=C(NO)C1(NS(=O)(=O)c2ccc(Oc3ccc(F)cc3)cc2)CCOCC1
inactive: Potency [1] | Potency [2] | Potency [3] | Potency [4] | Potency [5] | Potency [6] | Potency [17] | Potency [7] | outcome [9] | Potency [10] | outcome [11] | Potency [12] | Potency [13] | Potency [14] | Potency [15] | Potency [18] | Potency [19]

CCCCCCCCCCCCCCCCCC[N+](C)(C)Cc1ccccc1
active: Potency [2] 24.6 µM | Potency [3] 55 µM | Potency [4] 69.2 µM | Potency [5] 15.5 µM
inactive: Potency [1] | Potency [6] | Potency [17] | Potency [7] | outcome [9] | Potency [10] | outcome [11] | Potency [12] | Potency [13] | Potency [14] | Potency [15] | Potency [18]

O=C1CCCc2c1cc1ccc3cccc4ccc2c1c34
active: Potency [16] 55.1 µM | Potency [5] 8.74 µM | Potency [19] 22.2 µM
inactive: Potency [2] | Potency [3] | Potency [6] | Potency [17] | Potency [7] | Potency [8] | outcome [9] | Potency [10] | outcome [11] | Potency [12] | Potency [13] | Potency [14] | Potency [15] | Potency [18]

CCCCC(CC)CN=C(N)NC(N)=NCCCCCCN=C(N)NC(N)=NCC(CC)CCCC (stereo not given)
inactive: Potency [1] | Potency [6] | Potency [7] | Potency [8] | outcome [9] | Potency [10] | outcome [11] | Potency [12] | Potency [13] | Potency [14] | Potency [15] | Potency [18]
active: Potency [2] 26.6 µM | Potency [3] 26.6 µM | Potency [4] 21.1 µM | Potency [5] 17.6 µM
